From PubChem BioAssay (NCI)
This is part of a sample that, as a whole, favours compounds with a hit. Of some 83,000 tested, about 20% had one in any assay.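 Each cell line was grown in a 96-well plate and treated with one concentration of compound for 48 hours. Values below 10 were considered active.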 Calls of active or inactive are those of the source.

system: OVCAR-8 ovarian; assay: NCI-60 one-dose screen, 48 h (100 = growth as untreated, 0 = no growth, -100 = all killed); settings: 10 µM unless noted

Structure (SMILES)	growth
Cc1cc(N2CCOCC2)nc(N[C@@H]2CCC[C@H](Nc3ccnc4cc(Cl)ccc34)C2)n1	5.36% (active)
COc1ccc(C2CC(c3ccc4ccccc4c3)=NN2/C=C2\SC(=S)N(NC(=O)Cc3ccccc3Nc3c(Cl)cccc3Cl)C2=O)cc1 (stereo not drawn)	34.6% (inactive)
CCC([N+](=O)[O-])S(=O)(=O)c1ccc(C)cc1 (stereo not drawn)	95.3% (inactive)
COc1ccc(/C=C2\Oc3cc(OCCCCN4CCCC4)ccc3C2=O)cc1	91.1% (inactive)
NC(=NCCCC1(c2ccccc2)CCCC1)Nc1ccc(Cl)cc1	60.4% (inactive)
COc1ccc(/C=C\c2cc(OC)c(OC)c(OC)c2)cc1OCC(=O)Nc1ccc2nc(C)sc2c1	9.11% (active)
COc1ccc(C(=O)COc2ccc(/C=C3\COc4ccc(OC)cc4C3=O)cc2)cc1	44.3% (inactive)
COc1cc(C2CC(=O)c3ccccc3N2)cc(OC)c1OC (stereo not drawn)	94.3% (inactive)
Cc1cc(N2CCN(c3ccnc4cc(Cl)ccc34)CC2)nc(N2CCOCC2)n1	96.2% (inactive)
Cn1ncc2c(=O)nc3c(-c4ccccc4)n[nH]n3c21	99.8% (inactive)
CC(C)CC1C(=O)N2CCC[C@H]2C2(O)O[C@](NC(=O)C3C=C4c5cccc6[nH]c(Br)c(c56)C[C@H]4N(C)C3)(C(C)C)C(=O)N12 (stereo partly drawn)	63.3% (inactive)
O=C(Cc1ccc(/C=C/C(=O)c2ncc[nH]2)cc1)Nc1ccc(F)cc1	-6.92% (active)
COc1cc(-c2nn(C)nc2-c2cc3ccccc3s2)cc(OC)c1OC	28% (inactive)
CCOc1ccc(-n2nc(C(=O)Nc3ccccc3)nc2-c2cc(OC)c(OC)c(OC)c2)cc1	61.6% (inactive)
Nc1n[nH]c2ccc([C@@H]3Nc4cc5c(cc4[C@H]4C6CCC(C6)[C@@H]34)C(=O)NC5)cc12 (stereo partly drawn)	21.5% (inactive)
COc1cccc(-c2nc(SCC(=O)Nc3ccc(C(=O)/C=C/c4ccc(OC)c(OC)c4)cc3)[nH]c(=O)c2C#N)c1	99.2% (inactive)
CCCn1c(=O)[nH]c(N)c([C@H]2c3ccccc3Oc3[nH]c(=O)n(CCC)c(=O)c32)c1=O	78.9% (inactive)
O=C1CC[C@H](c2ccc(O)c3c2C(=O)[C@@H]2O[C@@H]2C3=O)c2cccc(O)c21	43.5% (inactive)
Cc1cn2c(/C=C3/C(=O)Nc4c3ccc3ccccc43)c(C(F)(F)F)nc2s1	27.7% (inactive)

Structure (SMILES)	growth
O=c1nc2oc3ccc4ccccc4c3cc-2s1	29.8% (inactive)
Cn1c(=O)[nH]c(=O)c2nc(CCC(=O)NCCC(=O)O)c(=O)[nH]c21	101% (inactive)
COc1cc(C(=O)Oc2ccccc2OC(=O)c2cc(OC)c(OC)c(OC)c2)cc(OC)c1OC	92.1% (inactive)
O=C1/C(=C/c2ccccc2O)N=C2SCCCN12	98.4% (inactive)
CC(C)(C)CC(C)(C)c1ccc(OCCOCC[N+](C)(C)Cc2ccccc2)cc1	-65.7% (active)
O=Nc1c(O)c(Cl)cc2ccccc12	68.6% (inactive)
COc1cc(Nc2cc(C)nc(N3CCN(c4ccnc5cc(Cl)ccc45)CC3)n2)cc(OC)c1	12.7% (inactive)
O=C(CCCCC(=O)N/N=C\c1ccccc1O)N/N=C\c1ccccc1O	41.7% (inactive)
C=C1c2nc3ccccc3n2C=C(c2cccc(Cl)c2)N1Cc1ccc(OC)cc1	9.77% (active)
CN(CCCCCl)P(=O)(OCc1ccc([N+](=O)[O-])o1)C(F)(F)c1ccc(CC(=O)NC[C@@H](O)/C=C\[C@@H](O)[C@H](CO)Cc2ccccc2)cc1 (stereo partly drawn)	95.1% (inactive)
CCNc1ncnc2c1cnn2C1CCCO1 (stereo not drawn)	115% (inactive)
O=C(COc1ccc(-c2nc3cc(Cl)c(Cl)cc3[nH]2)cc1)N=Nc1c(O)[nH]c2ccccc12	-24.2% (active)
O=C(CN(C(=O)Cn1c(=O)n2nnnc2c2ccccc21)c1ccccc1C(F)(F)F)Nc1ccc(C(F)(F)F)cc1	100% (inactive)
CCCCCCN(CCCCCC)C(=N)c1ccnc2ccccc12	71.7% (inactive)
CN1CCN(c2nc(NCCCCNc3ccnc4cc(Cl)ccc34)c3ccccc3n2)CC1	38.3% (inactive)
CC(=O)O[C@H]1[C@@H]2OC(=O)C(CSc3ccccc3)[C@@H]2C[C@H]2O[C@]2(C)CC/C=C(\C)CCC[C@@H]1C (stereo partly drawn)	28.7% (inactive)
CCCCC/C(C=C(C#N)C#N)=C/c1ccccc1	12.3% (inactive)
COc1ccc(CN2c3ccccc3Oc3ccccc32)cc1F	64.5% (inactive)
Nc1ccc(-c2cc3c(Nc4ccc(Oc5cccc(C(F)(F)F)c5)c(Cl)c4)ncnc3s2)cc1	73.3% (inactive)
